Sfp inh – blocks B. subtilis Sfp PPTase activity. AID 1490. 310,000 tested, 3.5% active. Potency, µM, for inactives: largest response in the series, negative = inhibition, usual class: inhibitors. Biochemical Sfp PPTase activity, qHTS. Q9F4F7;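 further: the enzyme is Sfp with the accession as filed and its product quenches rhodamine fluorescence; 0% = enzyme reaction without inhibitor and -100% = no enzyme wells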
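Reaction rates are the 30-min fluorescence difference (ex 525, em 598 nm) in wells containing 15 nM Sfp, 5 uM rhodamine-CoA and 12.5 uM BHQ-2-YbbR at pH 7.6 with 10 mM MgCl2.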
JMJD2A Tudor inh – blocks the human JMJD2A Tudor domain | AlphaScreen JMJD2A-Tudor / H3K4me3 peptide binding | 390,000 tested, 4.4% active | Potency, µM (titrated, usually from 114 µM), without a hit: at the highest dose activity change, negative = inhibition, hits mostly inhibitors | AID 504339 | O75164; further: on the % scale 0 is the no-effect control and ±100 the full control effect; nearly all actives have a fitted effect of over 50% in size
BAZ2B block – blocks human BAZ2B | Potency, µM (titrated, usually from 114 µM), inactives show top-dose activity change, negative = inhibition, usual class: inhibitors | AID 504333 | AlphaScreen BAZ2B-H3K14Ac peptide displacement | 360,000 tested, 4.4% active; further: on the % scale 0 is the no-effect control and ±100 the full control effect; nearly all actives have a fitted effect of over 60% in size
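BAZ2B 50 nM plus b-H3(5-23)K14Ac 50 nM, PBS pH 7.4/0.01% Tween-20, 30 min RT; compound added (max 110 uM), 30 min RT; streptavidin donor/Ni-chelate acceptor beads 10 ug/mL final, 20 min dark; AlphaScreen read.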
G9a block – blocks human histone lysine methyltransferase G9a | 350,000 tested, 8.8% active | G9a H3K9 monomethylation, AlphaScreen, 2 h | Potency, µM (series often up to 102 µM), for the others: top-dose activity, negative = inhibition, most hits filed as inhibitors | Q96KQ7; further: on the % scale 0 is the no-effect control and ±100 the full control effect; nearly all actives have a fitted effect of over 75% in size
Target sequence (Q96KQ7 913-1193 limits assumed): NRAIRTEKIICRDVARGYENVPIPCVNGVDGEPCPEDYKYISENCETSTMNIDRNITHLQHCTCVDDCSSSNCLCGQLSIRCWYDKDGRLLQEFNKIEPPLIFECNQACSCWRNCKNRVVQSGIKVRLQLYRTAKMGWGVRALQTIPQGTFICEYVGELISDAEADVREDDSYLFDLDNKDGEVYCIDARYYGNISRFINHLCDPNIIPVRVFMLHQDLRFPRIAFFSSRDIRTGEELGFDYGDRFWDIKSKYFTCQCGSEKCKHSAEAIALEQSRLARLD
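Readings reflect AlphaScreen signal from monomethyl-H3K9 antibody detection. HMT at 20 nM; substrate b-H3K9 500 nM; cofactor SAM 20 uM; 2 h RT reaction; compounds tested as titrations in qHTS with 15 min preincubation.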
HP1b chromo inh – inhibitors of HP1-beta chromodomain binding to methylated histone tails | AlphaScreen HP1-beta / biotin-H3K9me3 peptide binding | Potency, µM (highest dose often 114 µM), inactives show at the highest dose activity change, negative = inhibition, hits mostly inhibitors | 390,000 tested, 0.56% active; further: nearly all actives have a fitted effect of over 70% in size
Target sequence (P83916 whole entry, looked up): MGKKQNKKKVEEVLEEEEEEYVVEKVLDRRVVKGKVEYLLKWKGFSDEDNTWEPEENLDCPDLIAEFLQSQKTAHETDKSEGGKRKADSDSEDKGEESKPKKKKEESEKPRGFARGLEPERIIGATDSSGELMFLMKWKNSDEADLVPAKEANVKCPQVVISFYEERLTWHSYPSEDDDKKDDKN
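AlphaScreen: HP1-beta (50 nM) preformed 30 min with biotin-H3(1-18)K9me3 peptide (50 nM) in PBS pH 7.4, 0.01% Tween-20. Compound added for 30 min at RT, then streptavidin donor/nickel chelate acceptor beads (10 ug/mL) for 30 min.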
ALOX12 inh – blocks human arachidonate 12S-lipoxygenase | P18054 | purified 12hLO, xylenol orange hydroperoxide absorbance | 580,000 tested, 1.1% active | Potency, µM (series often up to 108 µM), inactives show at the top dose activity change, negative = inhibition, hits mostly inhibitors; further: on the % scale 0 is the no-effect control and ±100 the full control effect
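Hydroperoxide product was detected by ferrous iron/xylenol orange as the 573 to 405 nm absorbance ratio. Arachidonic acid at 40 uM (final) was turned over for 30 min at room temperature by 150 nM human 12hLO, pH 7.0 Hepes buffer, after 15 min compound preincubation.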
* marks the source's active call; other numbers are inactive results; ? = inconclusive; nt = not tested or not shown; [ ] = another dose, or the depositor's remark. In the library only some 8.7% were active in any assay of this set; here they are far more common. The call rests on the fitted dose curve; in most records, active means well fitted curve in the direction sought with a large enough effect; inconclusive means small, poorly fitted or top-dose-only effect, or another doubt; inactive means no such curve, though single readings can be large; an effect the other way counts as inactive or inconclusive. Potency means the concentration at half of the fitted maximal effect.

SMILES | Sfp inh | JMJD2A Tudor inh | BAZ2B block | G9a block | HP1b chromo inh | ALOX12 inh
CCCN(CC#N)CC(=O)NC1(C#N)CCCCCC1 | nt | nt | nt | nt | nt | -7%
CCc1ccc(S(=O)(=O)N[C@@H](C)C(=O)NCc2cscn2)cc1 | nt | nt | nt | nt | nt | 1%
COc1ccc2nc(/C=N/NC(=O)CCNC(=O)OC(C)(C)C)ccc2c1 | 11% | -24% | -15% | 32µM* | 13% | ?
CNC(=O)NC[C@H]1CCN(Cc2ccccc2C#N)C[C@H]1N(C)C | nt | nt | nt | nt | nt | 52%
Cn1cccc1/C=C1\SC(=Nc2ccc(O)cc2)NC1=O | 1% | -31% | -29% | -37%[59 µM] | 7% | -21%
Cc1ccc(Cl)cc1NC(=O)C(=O)c1c(C)[nH]c2ccccc12 | nt | nt | nt | nt | nt | 33%
Nn1c(SCC(=O)NCCc2ccc(Cl)cc2)nnc1-c1ccco1 | nt | nt | nt | nt | nt | 0%
N#Cc1nc(-c2ccc(COc3ccccc3)o2)oc1N1CCCCC1 | nt | ? | 5µM* | 4.5µM* | ? | 9%
Cc1cc(NC(=O)CN2CCN(c3ncccn3)CC2)no1 | -18% | 20µM* | 56µM* | 8.9µM* | ? | ?
COCCCN1C(=O)C2C(C(=O)Nc3cc(C)cc(C)c3)C3C=CC2(O3)C1C(=O)NC1CCCCC1 (stereo unspecified) | 40µM* | -25% | -3% | 89µM* | -1% | 0%
Cc1nnc(C)c2c(C)n(-c3ccccc3N)c(C)c12 | 56µM* | ? | -38% | -44% | 13% | -23%
O=C(O)c1ccccc1/C=N/n1c(C2CCCCC2)n[nH]c1=S | -12% | 7.9µM* | -12% | 22µM* | -25% | ?
O=C(O)CN1C2=NCCCN2c2ccccc21 | 11% | 5% | -25% | ? | 14% | ?
CC(C)CCNC(=S)Nc1ccccn1 | -43% | -13% | -13% | 1µM* | 24% | ?
COCc1nc(-c2ccc(OC3CCN(S(=O)(=O)c4c(C)noc4C)C3)cc2)no1 (stereo unspecified) | nt | nt | nt | nt | nt | 50%
O=c1[nH]c2cc3c(cc2c(=O)n1CCCc1nc(-c2ccc(C(F)(F)F)cc2)no1)OCO3 | nt | nt | nt | nt | nt | -1%
COc1ccc(N=C2SC(C(N)=O)CC(=O)N2Cc2ccc3c(c2)OCO3)cc1 (stereo unspecified) | 12% | 79µM* | 79µM* | -4% | 9% | -17%
Nn1c(Cc2ccccc2)nnc1Cc1ccccc1 | nt | 0% | nt | nt | 10%[57 µM] | -11%
CC(=O)C1=C(O)C(=CC=Cc2ccccc2)OC1=O | nt | nt | nt | nt | nt | 16µM*
COc1cc2c(cc1OC)CN(Cc1ccc(F)cc1)CC2 | -14% | 3.2µM* | 50µM* | ? | -17%[57 µM] | ?
COc1ccc(C(=O)COC(=O)c2ccccn2)cc1OC | nt | -25% | ? | ? | 24% | 5%
Cc1ccc2c(cnn2C(=O)CCC(=O)NCc2cccc(Cl)c2)c1 | -23% | -15% | 11% | 45µM* | 29% | 27%
Cc1c(C(=O)NCC2COc3ccccc3O2)oc2ccc(S(=O)(=O)N3CCOCC3)cc12 (stereo unspecified) | 3% | -29% | 4% | 50µM* | 6% | -25%
Cc1ccccc1N1CCN(C(=S)c2ccc(-c3ccc([N+](=O)[O-])cc3)o2)CC1 | 20µM* | ? | 7.9µM* | nt | ? | ?
O=C(Nc1cccc(Cl)c1)Nc1ccc2nccnc2c1 | -19% | 3% | -22% | 50µM* | 32% | -3%
SMILES | Sfp inh | JMJD2A Tudor inh | BAZ2B block | G9a block | HP1b chromo inh | ALOX12 inh
Cc1ccccc1NC(=O)CSc1nccn2nc(-c3cccc4ccccc34)cc12 | nt | nt | nt | nt | nt | 4%
CC(C)c1noc(-c2cn(C3CCCN(C(=O)c4cccc(N(C)C)c4)C3)nn2)n1 (stereo unspecified) | nt | nt | nt | nt | nt | 13%
COCc1nc(CCNC(=O)C2CCN(S(=O)(=O)N3CCC(C)CC3)CC2)no1 | nt | nt | nt | nt | nt | 28%
Cc1ccc(S(=O)(=O)N(C)CC(=O)Nc2ccc(Nc3ccccc3)cc2)cc1 | nt | nt | nt | nt | nt | -15%
CCc1ccccc1NC(=O)c1ccc2c(O)c(S(=O)(=O)c3ccccc3)c(=O)[nH]c2c1 | nt | 79µM* | ? | 16µM* | 6% | ?
O=C1O[C@@H]2CN(S(=O)(=O)N3CCCC3)C[C@@H]2N1CCCc1ccc(F)cc1 | nt | nt | nt | nt | nt | -23%
c1ccc(-n2cnc3cc(NCc4ccncc4)ccc32)cc1 | -26% | 56µM* | ? | ? | 11% | 12%
COc1cccc(CNC(=O)c2cc3c(=O)[nH]c(C)cn3n2)c1 | nt | nt | nt | nt | nt | 0%
COCCn1c(=S)[nH]c2cc(C(=O)NC(C)C)ccc2c1=O | 21% | ? | ? | 11µM* | 32% | -27%
Cn1c(CCNC(=O)c2ccc(Cl)cc2)n[nH]c1=S | -26% | 10µM* | -1%[57.1 µM] | -26%[12.7 µM] | 23% | -47%
COc1cccc(CN2CCc3[nH]c(=S)[nH]c(=O)c3C2)c1 | -28% | -15% | -13% | 45µM* | 47% | ?
COc1ccc(-c2nc3c(c(SC(C)C(=O)Nc4ccccc4OC)n2)COC(C)(C)C3)cc1 (stereo unspecified) | nt | nt | nt | nt | nt | -9%
O=C(CC1(O)C(=O)Nc2ccccc21)c1ccc2c(c1)OCO2 (stereo unspecified) | 21% | -13% | 5% | -43% | 3% | -2%
CCOc1ccccc1/C=N/Nc1nc2c(N)ncnc2n1[C@H]1O[C@@H](CO)[C@H](O)[C@@H]1O | 56µM* | -14% | -9% | 10%[59 µM] | 36% | ?
Cc1cc(C(=O)Cn2c(Cl)nc3c2c(=O)n(C)c(=O)n3C)c(C)n1C1CC1 | nt | nt | nt | nt | nt | 7%
O=C(c1ccc(F)cc1)N1CCC(Cc2nc(-c3ccc(F)cc3)no2)CC1 | nt | nt | nt | nt | nt | 12%
Cc1ccc(S(=O)(=O)c2nnn3c2nc(NCc2ccc4c(c2)OCO4)c2sccc23)cc1 | nt | -22% | -3% | -9%[59 µM] | 7% | -12%
Cc1csc(Nc2ccccc2)[n+]1-c1ccccc1 | 6% | 22µM* | 45µM* | 10µM* | 28µM* | -19%
CCCNC(=O)Cn1sc2nc(C)cc(C)c2c1=O | 1.8µM* | 3.2µM* | 50µM* | nt | ? | -26%
CC(=O)c1c(C)[nH]c(C(=O)Nc2ccccn2)c1C | 12% | -19% | -34% | 5% | 27% | -4%
